Molecules are shown by their SMILES. The panel holds about 83,000 compounds, 20% with a hit somewhere; the sample as a whole holds those more often.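 Cells were grown in 96-well plates and exposed to the test compound at a single concentration for 48 hours; results are reported as percent growth, with values below 10 considered active.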 A number with no mark means an inactive call. The source made the active and inactive calls.

This assay relates to HL-60(TB) leukemia. Description: NCI-60 one-dose screen, 48 h (100 = growth as untreated, 0 = no growth, -100 = all killed). The settings on record: 10 µM unless noted.
As for `COc1ccc(-c2ccc(-c3ccc(C(=N)N)cc3)s2)cc1Cl`, the growth is -48.8% (active).
To `CCc1ccc2c(c1)N(CCO)C1=C(C(=O)OC1)C2c1ccccc1` (stereo not given) belongs 94.9%; to `COc1cc(CCc2cc(NC(=O)c3ccc(N4C[C@@H](C)N[C@@H](C)C4)cc3)n[nH]2)cc(OC)c1`, 12.5%; to `COc1cc(C2=NN(C(C)=O)C(c3cccc(Nc4ccnc5cc(C(F)(F)F)ccc45)c3)C2)cc(OC)c1OC` (stereo not given), 10.6%.
The value for `Nc1cc2c(cc1Cl)C(=O)c1ccccc1C2=O` was 81%.
As for `C=C1C(=O)O[C@H]2[C@H]1CC/C(CNC(=O)/C=C/c1cccc(OC)c1)=C\CC[C@@]1(C)O[C@@H]21`, the growth is -35.4% (active).
The value for `CC(=O)OC1CCC2(C)C(CCC3C4CC=C(C(C)=O)C4(C)OC(=O)CC32)C1` (stereo not given) was -39.8% (active); that for `O=c1[nH]nc(-c2ccccc2)c2sc(NC(=S)Nc3ccc(Cl)cc3)nc12` was 72.6%; that for `CCCCCCCCCCCCCC[N+](C)(C)CCCCCCCCCCCCCC` was 46.6%.
The value for `C/C(C=O)=C\c1ccc2c(c1)OCO2` was 102%.
To `COc1ccc(N2CCN(S(=O)(=O)c3oc(-c4ccccc4)nc3C#N)CC2)cc1` belongs 50.5%; to `O=C(/C=C/c1ccccn1)c1ccc(OCc2nnc(-c3ccc(Cl)cc3)o2)cc1`, 43%.
Take `Cn1cc(CC2CC(=O)N(c3ccccc3)C2=O)sc1=NC(=O)c1ccccc1` (stereo not given): the growth is 114%.
For the molecule `CCn1c(SCCc2ccccc2)nnc1-c1nn(-c2ccc(Cl)cc2Cl)c(-c2ccc(Cl)cc2)c1C`, the growth is 67.8%.
To `COc1ccc2cc1Oc1ccc(cc1)C[C@H]1c3c(cc4c(c3Oc3cc5c(cc3OC)CCN(C)[C@@H]5C2)OCO4)CCN1C` belongs 36.3%.
The value for `COC(=O)[C@@]12OC[C@]34[C@H]([C@@H](O)[C@@H]1O)[C@@]1(C)[C@H](O)C(=O)C=C(C)[C@@H]1C[C@H]3OC(=O)C(OC(C)=O)[C@@H]24` (stereo not given in full) was -59% (active); that for `C=CCn1cc(-c2nc3ccccc3s2)c2cc(-c3ccc4c5c(cccc35)C(=O)N(CCN3CCNCC3)C4=O)ccc21` was 103%; that for `O=C1OCC2=C1C(c1ccncc1)c1cc3c(cc1N2CCO)OCO3` (stereo not given) was 99.2%.
`Cc1c2cnccc2c(C)c2c1c1cc(O)ccc1n2C(C)C`: the growth was 0.765% (active).
With `COc1cc2ccc(C(C)=O)cc2cc1OC`, the growth is 133%.
To `COc1ccc([C@@H]2[C@@H](Oc3ccccc3)C(=O)N2c2cc(OC)c(OC)c(OC)c2)cc1F` belongs -53.9% (active); to `c1ccc2c[n+](Cc3ccc4ccccc4n3)ccc2c1`, 74.3%; to `O=c1nc2oc3ccc4ccccc4c3cc-2s1`, -29.2% (active).
For the molecule `CN(CSc1ccc(Cl)cc1)c1ccc(CSc2ccc(Cl)cc2)cc1`, the growth is -16.2% (active).
To `CCCCCC#CC(=O)O` belongs 97.4%.
To `Nc1nc(OCc2ccccc2)c2[nH]cnc2n1` belongs 62.7%; to `CN(CC(=O)N(Cc1ccc(C2CCCCC2)cc1)c1ccc(C(=O)NO)cc1)S(=O)(=O)c1c(F)c(F)c(F)c(F)c1F`, 43.6%.
The value for `N#CC(C#N)=Cc1cc2ccccc2nc1Oc1ccc(C(F)(F)F)cc1` was 78.4%; that for `CN(C)c1cccc2[nH]c(-c3[nH]ncc3Nc3ccnc(N)n3)nc12` was -42.7% (active).
Consider `c1ccc(Oc2c3ccccc3nc3ccccc23)cc1`, for which the growth was -16.4% (active).
As to `CCCCN(CCCC)C(=O)[C@H](CC)[C@@H]1CC[C@@H](C)[C@@H]([C@H](C)[C@@H](O)[C@@H](C)C(=O)[C@H](CC)C2O[C@]3(C=CC(=O)[C@]4(CC[C@@](C)([C@H]5CC[C@](O)(CC)[C@H](C)O5)O4)O3)[C@H](C)C[C@@H]2C)O1` (stereo not given in full), the growth was -1.52% (active).
To `COc1cc2nc(NC3CCC3)nc(NC3CCN(C(C)C)CC3)c2cc1OC` belongs 4.58% (active).
To `COc1cc(/C=N\Nc2ccccc2)ccc1OC(=O)c1ccccc1` belongs -10.8% (active); to `COc1ccc(-c2nn(-c3cccc(Cl)c3)cc2-c2cc(-c3ccccc3)[nH]c(=O)c2C#N)cc1`, 111%.
The value for `CN1CCN(c2c(F)cc(NC3=C(Cl)C(=O)c4ncccc4C3=O)cc2F)CC1` was -24.7% (active); that for `COc1ccc2nc3ccccc3c(NCc3ccc(C)cc3)c2c1` was 0.0372% (active).
Turning to `N#C/C(=C\c1ccc(-c2ccc(Cl)cc2)o1)c1nc(-c2ccco2)cs1`, the growth is 92.3%.
To `O=C(O)c1ccccc1Cc1ccc2c(c1)CCCC2` belongs 130%.
The value for `CCSc1cnnc2ccccc12` was 91.5%; that for `COc1ccc(/C=C(\C#N)n2nnc3cc(F)c(F)cc32)cc1` was 13.8%.

The values are drawn from PubChem BioAssay (NCI).
